This is a sample that favours compounds with a hit; in the whole collection about 10% have one here.
HPGD block = inhibitors of human 15-hydroxyprostaglandin dehydrogenase (HPGD); AID 894; Potency, µM, without a hit: at the highest dose activity change, negative = inhibition, actives largely listed as inhibitors; purified HPGD, NADH fluorescence kinetic, PGE2 substrate; 4.3% of 150,000 active; also: potency is read from the fitted curve at half-maximal effect
Target sequence (P15428 whole entry, looked up): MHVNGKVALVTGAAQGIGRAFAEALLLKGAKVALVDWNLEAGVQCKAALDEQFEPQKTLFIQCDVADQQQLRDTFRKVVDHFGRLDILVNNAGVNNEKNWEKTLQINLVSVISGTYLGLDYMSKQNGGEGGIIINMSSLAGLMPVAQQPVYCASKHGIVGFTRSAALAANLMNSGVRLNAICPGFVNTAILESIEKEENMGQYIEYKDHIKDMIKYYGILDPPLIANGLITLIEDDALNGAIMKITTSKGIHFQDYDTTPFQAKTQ
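20 nM HPGD preincubated 15 min at room temperature with compound in 50 mM Tris-HCl pH 8, 0.01% Tween 20. Started with 1 mM NAD+ and 30 uM prostaglandin E2; NADH fluorescence (360/450 nm) read 5 times over 30-s intervals, last minus first.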
ALDH1A1 block = blocks purified human ALDH1A1 activity; P00352; AID 1030; Purified ALDH1A1, NADH fluorescence, propionaldehyde substrate; 7.3% of 220,000 active; Potency, µM (series often up to 75.3 µM), inactives show at the top dose activity, negative = inhibition, hits mostly inhibitors;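 also: potency is read from the fitted curve at half-maximal effect; plate controls were no enzyme wells and a reference inhibitor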
Luc counter = blocks Kinase-Glo luciferase, a counter-screen artifact; Potency, µM (top dose mostly 38.3 µM), without a hit: at the highest dose activity change, negative = inhibition, most hits filed as inhibitors; Q27757; AID 1379; Kinase-Glo luciferase, ATP luminescence, 8 min; 0.28% of 200,000 active; active = well fitted inhibition curve with a large enough effect; inconclusive = small, poorly fitted or top-dose-only effect; also: potency is read from the fitted curve at half-maximal effect; nearly all actives have a fitted effect of over 60% in size
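Kinase-Glo luciferase light output from ATP and luciferin was measured with 10 uM ATP, within the enzyme's linear range. Buffer: 50 mM imidazole pH 7.2, 50 mM KCl, 7 mM MgCl2, 0.01% Tween 20, 0.05% BSA; luminescence read after 8 min at ambient temperature.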
PNC inhibitor = blocks assembly of the perinucleolar compartment. AID 2417. PC3M PTB-GFP, PNC prevalence imaging, 16 h; active compounds read low. activity change (PNC), negative = inhibition, % at 10 µM. 3.1% of 140,000 active;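 active = readout at or below -70, meaning at least 70% loss of cells showing the perinucleolar compartment, a nuclear body marking cancer cells; inconclusive = readout between -30 and a set limit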;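 also: plate controls were DMSO wells for no effect and camptothecin positive control wells for full effect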
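Compounds are pinned in duplicate onto adhered PC3M cells stably expressing GFP-tagged PTB and incubated 16 h at 37 C. Cells are then fixed, nuclei stained with Hoechst, and PNC-positive cells counted.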
LMNA splice mod = LMNA splicing modulation; HeLa LMNA splicing GFP/RFP minigene ratio, 48 h; Potency, µM (doses to about 46.1 µM), for inactives: at the top dose ratio change, negative = inhibition, actives largely listed as inhibitors; AID 1487; 0.01% of 200,000 active; active = well fitted inhibition curve with a large enough effect in the signal ratio, with a control signal flat, not every such curve was filed as active; inconclusive = small, poorly fitted or top-dose-only effect, or effect the other way, or a change in a side signal; the % refers to the signal ratio; also: potency is read from the fitted curve at half-maximal effect
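S3 HeLa stable clones carrying a lamin A-EGFP splicing minigene plus DsRed2 were seeded at 600 cells/well in Opti-MEM with 2% FBS, pin-dosed and incubated 48 h at 37°C. Acumen cytometry (488 nm) gave the GFP/RFP total-intensity ratio.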
* marks the source's active call; other numbers are inactive results; u = inconclusive; x = no result shown; [ ] = remark or other dose. Unless noted, calls follow the shape of the dose curve; as a rule, active = well fitted inhibition curve with a large enough effect (not every such curve was filed as active); inconclusive = small, poorly fitted or top-dose-only effect, or another doubt; inactive = no such curve, though single readings can be large or run the other way. Unless noted, % is scaled to controls: 0 for no effect and ±100 for the full control effect.

SMILES | HPGD block | ALDH1A1 block | Luc counter | PNC inhibitor | LMNA splice mod
Cc1nn(-c2ccc(N3CCOCC3)nn2)c(C)c1CCC(=O)NCc1ccc(F)cc1 | x | x | x | x | 8%[46 µM]
Cc1ccc(N2CCN(CCC(=O)O)CC2)cc1 | -8% | 8%[13.5 µM] | -4%[7.66 µM] | x | x
COc1ccccc1CNC(=O)CCn1cnc2ccccc2c1=O | x | x | x | x | -2%[46 µM]
Nc1nnc(SC2CC(=O)N(c3ccccc3)C2=O)s1 (stereo not drawn) | 32µM* | 3.5µM* | -6% | 11 | -2%
Cc1cccc(CNC(=O)Cn2nc(C)c3nn(-c4ccc(Cl)cc4)c(C)c3c2=O)c1 | x | x | x | x | -5%[46 µM]
CC1CN=C(N(C(=O)Nc2ccccc2)C(C)C)S1 (stereo not drawn) | -11% | 4% | 1% | 263 | -5%
C=CCNC(=S)Nc1sc2c(c1C(=O)OCC)CC(C(C)C)OC2 (stereo not drawn) | -29% | 11µM* | -4% | 32 | -26%
CCOC(=O)C1=C(c2ccccc2)N2CCS(=O)(=O)N=C2S1 | -6% | 7% | -1% | -83* | -2%
O=C(Cn1c(SCC(=O)N2CCCc3ccccc32)nc2ccccc21)N1CCCC1 | -9% | -2% | 0% | -100* | -4%
N#CC1=C(N)Oc2n[nH]c(-c3ccncc3)c2C1c1ccsc1 (stereo not drawn) | 22µM* | -20% | 4% | u | 0%
CCN(CC)c1ccc(/C=N/NC(=O)c2cccc(S(=O)(=O)Nc3ccccc3OC)c2)c(O)c1 | -17% | 2% | 1% | 38 | u
C(=N\Nc1nn[nH]n1)/c1ccccc1 | -6% | 2% | -6% | 34 | 9%
Cc1cc(OC(=O)CNC(=O)OC(C)(C)C)c2c(C)cc(=O)oc2c1 | 18µM* | 16µM* | -3% | 17 | u
CCc1c(C)sc(NC(=O)C2CCCCC2C(=O)O)c1C(N)=O (stereo not drawn) | 4µM* | 1.6µM* | 7% | -6 | 8%
CCOCC(=O)NCc1ccc2c(c1)OCO2 | 13µM* | 3% | -3% | -2 | 1%
O=C(CSc1nnc(CNC(=O)c2c(F)cccc2Cl)o1)NCc1ccc2c(c1)OCO2 | -13% | 1% | -2% | 18 | u
CC(C)(C)c1ccc(S(=O)(=O)O/N=C2/CCCCC2c2ccc([N+](=O)[O-])cc2[N+](=O)[O-])cc1 (stereo not drawn) | -18% | 5.6µM* | 4% | 21 | 7%
O=C(NC(=S)Nc1ccccc1)c1csnn1 | -29% | 7.9µM* | 0% | u | 9%
CC(C)c1ccc(CNc2n[nH]c(-c3ccco3)n2)cc1 | x | x | x | x | 20%[46 µM]
Cn1c(N)c(C(=O)COC(=O)c2cccs2)c(=O)n(C)c1=O | -11% | 14µM* | 0% | 26 | 7%
CCCCCCCCCCCCC/C=C/[C@@H](O)[C@H](CO)NCCCCCCCC | -9% | -4% | 0% | x | x
CCCc1[nH]nc2c1C(c1ccccc1OC)C(C#N)=C(N)O2 (stereo not drawn) | -8% | u | -1% | 21 | 6%
COc1ccc(OCC(O)Cn2c(Nc3ccccc3)nc3c2c(=O)n(C)c(=O)n3C)cc1 (stereo not drawn) | -23% | 2% | 1% | -83* | 8%
O=C(NNc1ccccc1[N+](=O)[O-])Nc1ccccc1 | -13% | u | -5% | 12 | -7%
CCCCn1c(=O)nc2n(-c3ccc(Cl)cc3)c3ccccc3cc-2c1=O | u | u | 2% | 20 | 9%
SMILES | HPGD block | ALDH1A1 block | Luc counter | PNC inhibitor | LMNA splice mod
COC(=O)c1ccccc1NC(=O)Oc1ccc(C(C)C)cc1 | -12% | u | -2% | 39 | -1%
CCc1nnc(NC(=O)C2CCN(S(=O)(=O)Cc3ccccc3)CC2)s1 | -8% | -1% | 1% | -100* | -11%
COc1ccccc1-c1cncnc1NCCN1CCOCC1 | -12% | -5% | -3% | x | u
O=C(NNc1ccc(Cl)cc1)c1sccc1Cl | x | 8.9µM* | x | x | 19%[46 µM]
O=C(N/N=C/c1ccccn1)c1sc2ccccc2c1Cl | x | 11µM* | x | x | x
Cc1ccc(Cn2nnc3c(=O)[nH]c(C4CCN(C(=O)Cc5cccs5)CC4)nc32)cc1 | u | -4% | -7% | 28 | 15%
Fc1ccc(CSc2nnc(-c3cnccn3)n2Cc2ccco2)cc1 | -4% | 5% | 1% | -17 | -1%
CCC(=O)N(CCC(c1ccc(C)cc1)c1ccco1)Cc1ccco1 (stereo not drawn) | x | 22µM* | x | x | x
COc1cc(NC(=O)C(=O)NNC(=O)C2CCCCC2)c(OC)cc1Cl | -16% | 3% | -3% | -95* | u
Cc1nc2ccc(S(=O)(=O)NCC(=O)N3CCc4ccccc4C3)cc2s1 | -9% | -7% | -3% | -97* | -12%
CS(=O)(=O)N(CC(=O)NCCc1ccccc1)c1cccc([N+](=O)[O-])c1 | x | 5% | 2% | x | 5%[46 µM]
O=C(c1csnn1)N1CCC2(CCCN(c3ncccn3)C2)CC1 | -12% | u | 0% | x | x
CCCCC(=O)Nc1ncc([N+](=O)[O-])s1 | x | -1% | 3% | x | u
Cc1ccc(C)c(OCCOCCN2CC(C)OC(C)C2)c1C (stereo not drawn) | -9% | 16µM* | -5% | u | 9%
CCN1CCc2c(sc(NC(=O)c3ccc(S(=O)(=O)N(CCOC)CCOC)cc3)c2C(N)=O)C1 | x | x | x | x | -5%[46 µM]
CCOc1cc(S(=O)(=O)N2CCN(CC)CC2)ccc1Cl | -8% | -2% | -1% | 22 | 2%
N#Cc1cc2c(nc1SCC(N)=O)CCCCC2 | -14% | -14% | -1% | 23 | 8%
COc1ccc2c(c1OC)C(=O)N1N=C(c3ccc(-c4ccccc4)cc3)CC21 (stereo not drawn) | x | u | 0% | x | x
COc1ccc(N2CCN(C(=O)CSc3ccc([N+](=O)[O-])cc3)CC2)cc1 | x | u | 3% | x | 17%[46 µM]
COCCNc1ccnc(-c2ccccc2CN(C)C)n1 | -3% | 10% | -4% | x | -1%
O=C(NC(NC(=S)Nc1ccc(Cl)c(Cl)c1)C(Cl)(Cl)Cl)c1ccco1 (stereo not drawn) | -24% | 7.1µM* | -2% | 6 | 1%
Cn1cc(-c2ccccc2C(N)=O)c(=O)c2ccccc21 | x | -2% | -2% | x | 22%[46 µM]
Cc1ccc(/C=C/C(=O)Nc2cccnc2)o1 | 22µM* | 10µM* | -2% | u | 1%
CCOC(=O)C1(CCOc2ccccc2)CCN(Cc2cnc(C)s2)CC1 | x | 16µM* | x | x | x
CCOc1ccccc1CNC(=O)c1nc(-c2ccc(Cl)cc2)n2c1CCCCC2 | x | x | x | x | -5%[46 µM]
Cc1ccc(C)c(S(=O)(=O)N2CCN(C(C(=O)Nc3ccc(F)cc3)c3ccccc3)CC2)c1 (stereo not drawn) | -13% | 11µM* | -1% | 6 | -13%
Nc1ccc(S(=O)(=O)O)cc1 | -10% | 32µM* | x | x | x
O=[N+]([O-])c1ccc(C(=S)N2CCN(c3ccc(F)cc3)CC2)cc1 | x | 10µM* | 2% | x | u
